Data from PubChem BioAssay (Tox21).
Inconclusive results are not listed. Active and inactive are the calls of the source. Unless noted, the call rests on the fitted dose curve; in most records, active means well fitted curve in the direction sought with a large enough effect in the repeat runs; inconclusive means weak or mixed curves; inactive means no such curve, though single readings can be large; an effect the other way counts as inactive or inconclusive.

Key:
[1] = qHTS assay for small molecules that induce genotoxicity in human embryonic kidney cells expressing luciferase-tagged ATAD5 (AID 651632); further: nearly all actives have a fitted effect of over 15% in size
Outline: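 A rise in luciferase signal from ATAD5-tagged HEK293T cells marks genetic stress. Cells were exposed to compounds for 16 hr at 37C, 5% CO2, then luciferase was quantified after a 30 min room-temperature incubation with Amplite.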

[2] = qHTS assay for small molecule agonists of the p53 signaling pathway - cell viability (AID 651633; calls by dose curve; further: series mostly up to about 83 µM; nearly all actives have a fitted effect of over 30% in size)
Outline: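 Viability counter-read: CellTiter-Glo luminescence (30 min, room temperature) in the same p53RE-bla plates. These plates had been exposed to compounds for 16 h at 37 C.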

[3] = qHTS assay for small molecules that induce genotoxicity in human embryonic kidney cells expressing luciferase-tagged ATAD5 - cell viability (AID 651634; calls by dose curve; further: nearly all actives have a fitted effect of over 25% in size)
Outline: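 Cytotoxicity counter-readout: after 15.5 hr compound treatment at 37C, live-cell protease activity in ATAD5-luciferase HEK293T cells measured by CellTiter-Fluor fluorescence, 30 min development at 37C.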

[4] = qHTS assay for small molecule disruptors of the mitochondrial membrane potential - cell viability (AID 720634; calls by dose curve;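 further: human HepG2 liver cancer cells; series mostly up to about 83 µM; nearly all actives have a fitted effect of over 20% in size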)
Outline: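 Cytotoxicity was quantified from ATP content by CellTiter-Glo luminescence in the same wells as the MMP dye read-out. HepG2 (2,000 cells/well) were plated overnight and exposed to compounds for 1 hr at 37 C.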

[5] = qHTS assay to test for compound auto fluorescence at 590 nm (red) in HepG2 cells (AID 720674)
Outline: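 We screened compounds on adherent HepG2 cells, incubating them for an hour at 37 C in 5% CO2 before reading emission at 590 nm under 540 nm excitation; values reflect equivalence to Rose Bengal sodium fluorescence.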

[6] = qHTS assay to test for compound auto fluorescence at 535 nm (green) in HepG2 cells (AID 720675)
[7] = qHTS assay to test for compound auto fluorescence at 460 nm (blue) in HEK293 cells (AID 720678)
Outline: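 Triamterene serves as the blue fluorophore standard. Compound signal at 405/460 nm is read in HEK293 wells (2,000 cells, 10% dialyzed FBS) after overnight treatment at 37C.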

[8] = qHTS assay to test for compound auto fluorescence at 590 nm (red) in HEK293 cells (AID 720679)
Outline: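 We plated HEK293 cells in 10% dialyzed FBS medium, let them adhere for 4-5 hr, then added 23 nL compound. Overnight at 37C and 5% CO2 preceded fluorescence measurement at 540/590nm.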

[9] = qHTS assay for small molecule agonists of the p53 signaling pathway (AID 651631; calls by dose curve; further: nearly all actives have a fitted effect of over 15% in size)
Outline: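 HCT-116 cells carrying a stable p53 response element–beta-lactamase reporter were plated, rested 5 h at 37 °C, then exposed to compound in DMSO for 16 h at 37 °C; reporter activity was read as FRET substrate fluorescence after 2 h at room temperature.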

[10] = qHTS assay for small molecule disruptors of the mitochondrial membrane potential (AID 720635)
Outline: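 Mitochondrial membrane potential tracked with Mito-MPS dye, red aggregates (ex 540/em 590 nm) against green monomers (ex 490/em 535 nm). Compound treatment 1 hr at 37C, dye 30 min in HepG2.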
On the % scale 0 is the no-effect control and ±100 the full control effect.

CC[C@H](O)C(C[C@H](C)N(C)C)(c1ccccc1)c1ccccc1
inactive: outcome [1] | Potency [2] | Potency [3] | Potency [4] | outcome [5] | outcome [6] | outcome [7] | outcome [8]

Clc1ccc(C(Cl)(Cl)Cl)cn1
inactive: Potency [9] | Potency [2] | Potency [3] | Potency [4] | outcome [5] | outcome [6] | outcome [7] | outcome [8]

CC(C)(C)C(=O)C(Cl)Cl
inactive: Potency [9] | Potency [3] | Potency [4] | Potency [10] | outcome [5] | outcome [6] | outcome [8]

NC(=O)CS(=O)C(c1ccccc1)c1ccccc1 (stereo unspecified)
inactive: Potency [9] | Potency [3] | Potency [4] | outcome [5] | outcome [6] | outcome [7] | outcome [8]

Brc1c(Br)c(Br)c(Br)c(Br)c1Br
inactive: activation [9] -6.36% [at 8.3 µM] | activity change, negative = cytotoxicity [2] 9.67% [at 8.08 µM] | activity, negative = cytotoxicity [3] 13.6% [at 8.08 µM] | activity change, negative = cytotoxicity [4] 4.11% [at 8.08 µM] | fluorescence, relative to Rose Bengal [5] 0.167% [at 3.72 µM] | fluorescence, % of fluorescein control [6] 0.0147% [at 3.72 µM] | fluorescence, % of triamterene [7] 0.185% [at 3.72 µM] | fluorescence, % of fluorescent control [8] -0.438% [at 3.72 µM]

O=C(NC(O)C(Cl)(Cl)Cl)NC(O)C(Cl)(Cl)Cl (stereo unspecified)
inactive: outcome [1] | Potency [2] | Potency [3] | Potency [4] | outcome [5] | outcome [6] | outcome [7] | outcome [8]

BrCC1CO1 (stereo unspecified)
inactive: outcome [1] | Potency [2] | Potency [3] | Potency [4] | outcome [5] | outcome [6] | outcome [7] | outcome [8]

Cc1ccc2cc(C)ccc2c1
inactive: outcome [1] | Potency [2] | Potency [3] | Potency [4] | outcome [5] | outcome [6] | outcome [7] | outcome [8]

NCCOS(=O)(=O)O
inactive: outcome [1] | Potency [2] | Potency [3] | Potency [4] | outcome [5] | outcome [6] | outcome [7] | outcome [8]

CC(C)[C@]12CC(=O)[C@H](C)[C@H]1C2
inactive: outcome [1] | Potency [2] | Potency [3] | Potency [4] | Potency [10] | outcome [5] | outcome [6] | outcome [7] | outcome [8]

CC[C@@H](CO)NC(=O)[C@@H]1C=C2c3cccc4[nH]cc(c34)C[C@H]2N(C)C1
inactive: outcome [1] | Potency [2] | Potency [3] | Potency [4] | Potency [10] | outcome [5] | outcome [6] | outcome [7] | outcome [8]

O=P(O)(O)CN(CP(=O)(O)O)CP(=O)(O)O
inactive: outcome [1] | Potency [2] | Potency [3] | Potency [4] | fluorescence, relative to Rose Bengal [5] -0.158% [at 18.6 µM] | fluorescence, % of fluorescein control [6] -0.0161% [at 18.6 µM] | fluorescence, % of triamterene [7] 0.0178% [at 18.6 µM] | fluorescence, % of fluorescent control [8] 0.149% [at 18.6 µM]

CN=CNc1ccc(C)cc1C
inactive: outcome [1] | Potency [2] | Potency [3] | Potency [4] | outcome [5] | outcome [6] | outcome [7] | outcome [8]

Nc1c(Cl)c(F)nc(OCC(=O)O)c1Cl
inactive: Potency [9] | Potency [2] | Potency [3] | Potency [4] | outcome [5] | outcome [6] | outcome [8]

NC(=O)OCCCc1ccccc1
inactive: Potency [9] | Potency [2] | Potency [3] | Potency [4] | outcome [5] | outcome [6] | outcome [7] | outcome [8]

CCN[C@@H](C)Cc1cccc(C(F)(F)F)c1
inactive: outcome [1] | Potency [2] | Potency [3] | Potency [4] | Potency [10] | outcome [5] | outcome [6] | outcome [7] | outcome [8]

CN(C)CCc1c[nH]c2cccc(OP(=O)(O)O)c12
inactive: outcome [1] | Potency [2] | Potency [3] | Potency [4] | Potency [10] | outcome [5] | outcome [6] | outcome [8]

CCC1(CC)C(=O)C=CNC1=O
inactive: Potency [9] | Potency [3] | Potency [4] | outcome [5] | outcome [6] | outcome [7] | outcome [8]

CCN[C@@H](C)Cc1ccccc1
inactive: Potency [9] | Potency [2] | Potency [3] | Potency [4] | outcome [5] | outcome [6] | outcome [7] | outcome [8]

C[C@H](N)C(=O)c1ccccc1
inactive: outcome [1] | Potency [2] | Potency [3] | Potency [4] | outcome [5] | outcome [6] | outcome [7] | outcome [8]

Cc1ccc(-c2nc3ccc(C)cn3c2CC(=O)N(C)C)cc1
inactive: Potency [9] | Potency [3] | Potency [10] | outcome [5] | outcome [6] | outcome [7] | outcome [8]

CC(C)[N+](C)(CCC(C(N)=O)(c1ccccc1)c1ccccc1)C(C)C
inactive: Potency [9] | Potency [2] | Potency [3] | Potency [4] | fluorescence, relative to Rose Bengal [5] -0.328% [at 18.6 µM] | fluorescence, % of fluorescein control [6] -0.0469% [at 18.6 µM] | fluorescence, % of triamterene [7] 0.0132% [at 18.6 µM] | fluorescence, % of fluorescent control [8] -0.12% [at 18.6 µM]

CCOP(=S)(OCC)Oc1ccc(Cl)cc1Cl
inactive: Potency [9] | Potency [2] | Potency [3] | outcome [5] | outcome [6] | outcome [7] | outcome [8]

N=C(N)[Se]
inactive: Potency [9] | Potency [3] | Potency [4] | outcome [5] | outcome [6] | outcome [8]

COC(=O)c1ccc(CBr)cc1
inactive: Potency [9] | Potency [3] | Potency [4] | Potency [10] | outcome [5] | outcome [6] | outcome [7] | outcome [8]

CN(CCO)CCO
inactive: Potency [9] | Potency [2] | Potency [3] | Potency [4] | outcome [5] | outcome [6] | outcome [7] | outcome [8]

N[C@@H](Cc1ccc(Oc2cc(I)c(O)c(I)c2)c(I)c1)C(=O)O
inactive: outcome [1] | Potency [2] | Potency [3] | Potency [4] | Potency [10] | outcome [5] | outcome [6] | outcome [7] | outcome [8]

CCNc1nc(Cl)nc(NC(C)(C)C)n1
inactive: outcome [1] | Potency [2] | Potency [3] | Potency [4] | outcome [5] | outcome [6] | outcome [7] | outcome [8]

C=C1C[C@@H]2[C@H](CC[C@]3(C)C(=O)CC[C@@H]23)[C@@]2(C)C=CC(=O)C=C12
inactive: outcome [1] | Potency [2] | Potency [3] | Potency [4] | outcome [5] | outcome [6] | outcome [7] | outcome [8]

C[C@]12C=CC(=O)C=C1CC[C@@H]1[C@@H]2CC[C@@]2(C)[C@H]1CC[C@]2(C)O
inactive: outcome [1] | Potency [2] | Potency [3] | Potency [4] | Potency [10] | outcome [5] | outcome [6] | outcome [7] | outcome [8]

O=C(O)CBr
inactive: Potency [9] | Potency [3] | Potency [4] | outcome [5] | outcome [6] | outcome [7] | outcome [8]

NNC(N)=O
inactive: outcome [1] | Potency [2] | Potency [3] | Potency [4] | outcome [5] | outcome [6] | outcome [7] | outcome [8]

O=P(O)(O)c1ccccc1
inactive: outcome [1] | Potency [2] | Potency [3] | Potency [4] | outcome [5] | outcome [6] | outcome [7] | outcome [8]

C=CC1(C)OC(=O)N(c2cc(Cl)cc(Cl)c2)C1=O (stereo unspecified)
inactive: Potency [9] | Potency [2] | Potency [3] | Potency [4] | outcome [5] | outcome [6] | outcome [8]

CCCN1CCC[C@@H]2Cc3[nH]ncc3C[C@H]21
inactive: outcome [1] | Potency [2] | Potency [3] | Potency [4] | outcome [5] | outcome [6] | outcome [7] | outcome [8]

CC(Cl)(Cl)Cl
inactive: Potency [9] | Potency [2] | Potency [3] | Potency [4] | outcome [5] | outcome [6] | outcome [7] | outcome [8]

CCC(C)(C#N)N=NC(C)(C#N)CC (stereo unspecified)
inactive: Potency [9] | Potency [2] | Potency [3] | Potency [4] | outcome [5] | outcome [6] | outcome [7] | outcome [8]
